DT40 TDP1 no CPT – qHTS for Inhibitors of human tyrosyl-DNA phosphodiesterase 1 (TDP1): qHTS in cells in absence of CPT; DT40 Tdp1-/- hTDP1 cells, no CPT, ATP luminescence, 48 h; Potency, µM (doses to about 46.2 µM), without a hit: at the highest dose activity change, negative = growth inhibition, most hits filed as inhibitors; actives 15% (n = 420,000); AID 686978, 2013; also: potency is read from the fitted curve at half-maximal effect; % is scaled to controls: 0 for no effect and ±100 for the full control effect; nearly all actives have a fitted effect of over 55% in size
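Cells were dispensed at 400 per well, compounds added by pin tool, plates incubated ≥48 hr at 37 °C, then CellTiter-Glo added for 30 min at room temperature before luminescence reading. Line: DT40 Tdp1-/- complemented with hTDP1; camptothecin omitted.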
TDP1 cell CPT – qHTS for Inhibitors of human tyrosyl-DNA phosphodiesterase 1 (TDP1): qHTS in cells in presence of CPT; AID 686979, 2013; Potency, µM (series often up to 46.2 µM), without a hit: top-dose activity change, negative = growth inhibition, most hits filed as inhibitors; actives 12% (n = 420,000); chicken DT40 Tdp1-/-;hTDP1 cells + 20 nM CPT, ATP luminescence, 48 h; also: potency is read from the fitted curve at half-maximal effect; % is scaled to controls: 0 for no effect and ±100 for the full control effect; nearly all actives have a fitted effect of over 55% in size
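Chicken DT40 Tdp1-/- cells complemented with human TDP1, 400 cells/well, exposed to compounds plus 20 nM camptothecin for at least 48 h at 37 C; viability read as ATP content by CellTiter-Glo luminescence.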
HepG2 viability – qHTS for Inhibitors of TGF-b: Cytotox Counterscreen; Potency, µM (series often up to 46.1 µM), without a hit: top-dose activity change, negative = cytotoxicity, hits mostly cytotoxic; AID 588856, 2011; HepG2 CAGA-GFP viability, ATP luminescence, 18 h; actives 0.76% (n = 410,000); also: potency is read from the fitted curve at half-maximal effect
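HepG2 CAGA-GFP cells (1000/well, DMEM with 1% FBS) received compound, then TGF-beta at 500 pg/mL final, and were incubated 18 hours at 37 degrees C. Viability was read by CellTiter-Glo luminescence. Media-only wells were set as complete cell-killing and DMSO as no toxicity.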
TDP1 block – qHTS Assay for Inhibitors of Tyrosyl-DNA Phosphodiesterase (TDP1); Potency, µM (doses to about 130 µM), for inactives: at the highest dose activity change, negative = inhibition, hits mostly inhibitors; recombinant TDP1, AlphaScreen DNA substrate cleavage; Tyrosyl-DNA phosphodiesterase 1 (Homo sapiens), Q9NUW8; AID 485290, 2010; actives 0.28% (n = 350,000); also: potency is read from the fitted curve at half-maximal effect; % is scaled to controls: 0 for no effect and ±100 for the full control effect; nearly all actives have a fitted effect of over 40% in size
Target sequence (Q9NUW8 whole entry, looked up): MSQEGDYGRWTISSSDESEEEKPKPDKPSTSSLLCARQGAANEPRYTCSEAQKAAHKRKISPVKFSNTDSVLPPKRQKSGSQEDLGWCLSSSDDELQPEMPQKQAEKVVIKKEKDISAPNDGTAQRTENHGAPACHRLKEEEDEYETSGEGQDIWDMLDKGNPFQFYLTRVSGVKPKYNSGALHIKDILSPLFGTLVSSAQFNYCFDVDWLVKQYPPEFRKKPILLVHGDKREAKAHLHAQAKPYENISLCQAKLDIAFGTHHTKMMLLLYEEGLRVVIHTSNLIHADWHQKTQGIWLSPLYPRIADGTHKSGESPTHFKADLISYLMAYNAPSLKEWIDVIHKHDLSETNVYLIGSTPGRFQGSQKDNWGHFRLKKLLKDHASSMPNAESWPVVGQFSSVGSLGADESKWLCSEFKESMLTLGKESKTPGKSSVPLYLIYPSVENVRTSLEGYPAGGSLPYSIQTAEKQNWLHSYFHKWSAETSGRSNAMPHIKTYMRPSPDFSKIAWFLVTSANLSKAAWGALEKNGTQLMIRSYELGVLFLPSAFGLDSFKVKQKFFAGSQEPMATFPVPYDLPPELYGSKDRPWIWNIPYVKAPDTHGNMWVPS
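Recombinant human Tdp1 (E. coli-expressed, 1 nM final) preincubated with compounds 15 min at room temperature, then 5'-biotin/3'-phosphotyrosine-FITC DNA substrate (15 nM final) added for 5 min. AlphaScreen beads (10 ug/ml final) added 10 min; cleavage lowers signal.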
IL1B secr inh – qHTS for Inhibitors of Inflammasome Signaling: IL-1-beta AlphaLISA Primary Screen; AID 743279, 2014; actives 4.7% (n = 360,000); THP-1 LPS/ATP IL-1B secretion, AlphaLISA, 16 h; hits give low values; activity change, % at 57.5 µM; in the data active = activity change below about -50%; inconclusive = mostly about -30% to -49%; also: % is scaled to controls: 0 for no effect and ±100 for the full control effect
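Secreted IL-1B measured by AlphaLISA bead assay after 16 h compound exposure of THP-1 cells; compounds (final up to 57.5 uM) added 1 h before LPS (250 ng/mL) and ATP (1.25 mM) stimulation; lower signal means less secretion.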
TGFb SMAD3 inh – qHTS for Inhibitors of TGF-b; HepG2 CAGA-GFP TGF-b/SMAD3 reporter, GFP fluorescence, 18 h; TGF-beta stimulated, 500 pg/mL final; Potency, µM (titrated, usually from 46.1 µM), inactives show at the top dose activity, negative = inhibition, actives largely listed as inhibitors; actives 1.2% (n = 410,000); also: potency is read from the fitted curve at half-maximal effect; % is scaled to controls: 0 for no effect and ±100 for the full control effect; nearly all actives have a fitted effect of over 65% in size
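HEPG2 CAGA-GFP reporter cells (1000/well, DMEM with 1% FBS) received compounds, then recombinant TGF-beta at 500 pg/mL final for 18 hours at 37 degrees C. Per-cell GFP summed per well was normalised to unstimulated and stimulated DMSO controls before curve fitting.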
The depositor's hits bear a star; i = inactive; ? = inconclusive; · = not tested or not shown; [ ] = dose if it differs, or a comment. This is a sample that favours compounds with a hit; in the whole collection about 18% have one here. Unless noted, calls follow the shape of the dose curve; as a rule, active = well fitted curve in the direction sought with a large enough effect; inconclusive = small, poorly fitted or top-dose-only effect, or another doubt; inactive = no such curve, though single readings can be large; an effect the other way counts as inactive or inconclusive.

SMILES | DT40 TDP1 no CPT | TDP1 cell CPT | HepG2 viability | TDP1 block | IL1B secr inh | TGFb SMAD3 inh
COc1ccc(CC(N)c2csc(Nc3nncc4ccccc34)n2)cc1 (stereo not drawn) | 18µM* | ? | -99% | · | 0 | ?
Cc1ccc(S(=O)(=O)NNC(=O)c2ccoc2C)cc1 | 4% | -2% | -4% | 1% | 16 | 1%
C=C1/C(=C\C=C2/CCC[C@]3(C)[C@@H]([C@H](C)OCCC(C)(C)O)CC[C@@H]23)C[C@@H](O)C[C@@H]1O | ? | 15µM* | · | · | · | ·
C=Cc1ccc(COc2ccc3oc(-c4ccccc4)c(C(=O)OCC)c3c2)cc1 | -5% | -18% | 0% | · | · | 1%
Nc1nc(SCC(=O)O)[nH]c(=O)c1NC(=O)c1ccco1 | 2% | 4% | 6% | -1% | -1 | 11%
COc1cc(C(=O)N/N=C/c2ccccn2)cc(OC)c1OC | 4.6µM* | 3.3µM* | -12% | 9% | 82 | -15%
Cc1ccc(-n2nc3c(=O)n(CC(=O)NCCCc4ccccc4)nc(C)c3c2C)cc1 | 23µM* | ? | -27% | 0% | 4 | ?
CCOC(=O)C1=C(C)N=c2s/c(=C\c3ccc(C(=O)O)cc3)c(=O)n2C1c1ccc(F)cc1 (stereo not drawn) | 1% | -11% | -1% | · | -7 | 0%
CC(C)C(C(=O)NCc1ccccc1)N(C)Cc1ccc(Cl)c(Cl)c1 (stereo not drawn) | ? | ? | · | · | 0 | ·
CCCCOc1ccc(S(=O)(=O)NC(=O)C2(C)CCN2C(=O)CCc2ccccc2)cc1 (stereo not drawn) | -13% | -18% | -36% | · | 15 | 2%
Cc1ccc(/C=N/Nc2nc(C(C)(C)C)cs2)o1 | ? | -27% | -14% | 8% | ? | -8%
O=C(c1cccs1)N(Cc1cc2ccccc2[nH]c1=O)c1ccccc1 | 10µM* | 13µM* | -33% | 3% | -16 | ?
CC(C)(C)NCCOCCOc1ccc(Cl)cc1C(C)(C)C | ? | ? | -26% | -1% | -6 | -6%
CCCn1c(CNc2ccc(Br)cc2)nc2ccccc21 | ? | 23µM* | -30% | 7% | -28 | ?
CCOC(=O)c1ccc(NC(=O)Nc2ccc3snnc3c2)cc1 | 2.9µM* | ? | -8% | 8% | · | 1%
COc1ccc(C(=O)NNC(=O)C(NC(=O)c2cc(OC)cc(OC)c2)C(C)C)cc1 (stereo not drawn) | 20% | 19% | -6% | 0%[56.1 µM] | -22 | -9%
Cc1cc(NCc2ccccc2)n2ncnc2n1 | 12µM* | ? | 1% | 4% | 23 | 1%
COc1cc(SC)ccc1C(=O)NCCNC(=O)c1nonc1N | -29% | -19% | -14% | · | -11 | -10%
COCCNC(=O)CSc1nc(-c2ccc(OC)c(OC)c2)cc(C(F)(F)F)n1 | -16% | 0% | 17% | -1% | -13 | -12%
CCCCOc1ccc(CSC2=NCCN2)cc1[N+](=O)[O-] | 21µM* | 18µM* | -17% | 3% | -99* | ?
C[C@@H](NC(=O)c1ncn(C)c1C(=O)N[C@H](C)c1ccccc1)c1ccccc1 | ? | ? | -23% | -1% | ? | -16%
CCOc1ccc(-c2nnn(CC(=O)Nc3cc(OC)ccc3OC)n2)cc1OCC | -6% | -13% | -16% | 2% | 35 | -6%
CN(CC(=O)Nc1ccc(OC(F)(F)F)cc1)S(=O)(=O)c1ccc2c(c1)CCC(=O)N2 | 12µM* | ? | -7% | 6% | · | -36%
Cc1ccc(-c2ccc(C(=O)NCc3ccccc3)o2)c2ccccc12 | ? | 23µM* | 9% | 1% | -22 | ?
CCCc1nc2ccccc2n1Cc1ccccc1OC | ? | 2% | 6% | 4% | -9 | 0%
SMILES | DT40 TDP1 no CPT | TDP1 cell CPT | HepG2 viability | TDP1 block | IL1B secr inh | TGFb SMAD3 inh
CCOc1ccc(CCNC(=O)CN2C(=O)CCSc3ccccc32)cc1 | ? | 5% | 4% | · | -11 | -1%
C(=C\c1ccccc1)/CN1CCN(Cc2nc(Cc3ccccc3)no2)CC1 | ? | ? | -20% | 4% | 0 | 1%
CC(C)CC(N)c1csc(Nc2ccc(S(C)(=O)=O)cc2)n1 (stereo not drawn) | -12% | -30% | -50% | · | -1 | ?
O=C(NCc1cccc(Cl)c1)c1cccc(OC2CCN(C(=O)C3CC3)CC2)c1 | 21µM* | 29µM* | -17% | 2% | i | -33%
N#CCCN1CCN(S(=O)(=O)c2ccc(C3CCCCC3)cc2)CC1 | -13% | 13µM* | 1% | 0% | 0 | ?
COc1ccc2[nH]c(=O)c(CN(CCc3ccccc3)Cc3nnnn3CC3CCCO3)cc2c1 (stereo not drawn) | 29µM* | 6.5µM* | -17% | 6% | -17 | 7%
COC(=O)/C=C/C(=O)Nc1cccc(C(F)(F)F)c1 | 15µM* | 9.2µM* | -47% | 5% | -104* | 0%
O=C(NCc1cc(C(F)(F)F)cc(C(F)(F)F)c1)C1CC(c2c(Cl)cccc2Cl)=NO1 (stereo not drawn) | ? | ? | -20% | 1% | -50* | ?
CC(C(=O)Nc1ccccc1F)N1CCN(S(=O)(=O)c2ccc(C(F)(F)F)cc2)CC1 (stereo not drawn) | ? | -3% | 1% | -3% | -13 | 0%
Cc1ccc(-n2nc3c(=O)n(CC(=O)NCCc4ccco4)nc(C)c3c2C)cc1 | -7% | ? | -93% | 4% | -12 | 22µM*
CC(C)NC(=O)c1ccc(-n2c(-c3ccccc3)cc3c2CCCCC3)cc1 | ? | ? | -10% | -3% | · | 0%
CC(C)NC(=O)N1[C@H](c2cccs2)[C@@H](C)C(=O)[C@@H](C)[C@@H]1c1cccs1 | ? | 15µM* | -20% | 6% | · | -13%
CCSc1nsc(NC(=O)Nc2ccc(F)cc2F)n1 | 4.6µM* | 4.6µM* | -59% | 4% | -90* | ?
O=C(NCc1ccc(Cl)cc1)N1CCN(S(=O)(=O)c2ccccc2)CC1 | -19% | -7% | 10% | 1% | 14 | 4%
